Experimental data: the supplement of paper PMC10849652
About 7,900 targets were measured; listed, in parts, are those with a hit and a random draw of the rest. About 0.6% of all pairs of compound and target were hits.

What was measured:
Assay in all cases: log2 fold change, soluble protein after heating vs DMSO (PISA); higher = thermal stabilisation; K562 cells, 10 uM, 30 min; active = over 0.2 and 3.5 SD of the protein, either way, in both replicates (recomputed)
[1] = compound: Cc1ccc(NC(=O)c2ccc(CN3CC[C@H](N(C)C)C3)c(C(F)(F)F)c2)cc1Nc1nccc(-c2cncnc2)n1 [bafetinib]
Procedure, shortened: (§1)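 K562 cells at 2×10^6 cells/mL were treated for 30 min with 10 μM compound, and aliquots were heated for 3 min over 48°C-58°C before pooling. Extraction used PBS with 0.5% NP-40 at 4°C, and soluble protein was the supernatant after 21,000xg for 90 min, measured by TMTpro 16plex LC-MS/MS with channel sums equalised. Thermal stability values, relative to control samples and from duplicates, are log2 fold changes.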

[2] = compound: Cc1cccc(CC(=O)N2CCc3c2ccc(-c2cn(C)c4ncnc(N)c24)c3F)n1
Procedure, shortened: as §1

[3] = compound: Cc1cn(-c2cc(NC(=O)c3ccc(C)c(Nc4nccc(-c5cccnc5)n4)c3)cc(C(F)(F)F)c2)cn1 [nilotinib]
Procedure, shortened: as §1

[4] = compound: Cc1nc(Nc2n[nH]c3c2CN(C(=O)N[C@H](CN(C)C)c2ccccc2)C3(C)C)c2sccc2n1
Procedure, shortened: as §1

[5] = compound: Cc1nc(Nc2ncc(C(=O)Nc3c(C)cccc3Cl)s2)cc(N2CCN(CCO)CC2)n1 [dasatinib]
Procedure, shortened: as §1

[6] = compound: Cc1ncc(-c2ccnc(Nc3ccc(S(C)(=O)=O)cc3)n2)n1C(C)C
Procedure, shortened: as §1

[7] = compound: Cn1cc(-c2ccc3c(c2)CCN3C(=O)Cc2cccc(C(F)(F)F)c2)c2c(N)ncnc21
Procedure, shortened: as §1

[8] = compound: Cn1cc(-c2ccc3nnc(C(F)(F)c4ccc5ncccc5c4)n3n2)cn1
Procedure, shortened: as §1

[9] = compound: Cn1cncc1[C@@](N)(c1ccc(Cl)cc1)c1ccc2c(c1)c(-c1cccc(Cl)c1)cc(=O)n2C [tipifarnib]
Procedure, shortened: as §1

[10] = compound: FC(F)(F)c1ccc(/C=C/c2nc(COc3ccc(CCCCn4ccnn4)cc3)co2)cc1 [mubritinib]
Procedure, shortened: as §1

Measured: log2 fold change

MAGEA9 (UniProt P43362)
Sequence of UniProt P43362 (P43362 whole entry, looked up): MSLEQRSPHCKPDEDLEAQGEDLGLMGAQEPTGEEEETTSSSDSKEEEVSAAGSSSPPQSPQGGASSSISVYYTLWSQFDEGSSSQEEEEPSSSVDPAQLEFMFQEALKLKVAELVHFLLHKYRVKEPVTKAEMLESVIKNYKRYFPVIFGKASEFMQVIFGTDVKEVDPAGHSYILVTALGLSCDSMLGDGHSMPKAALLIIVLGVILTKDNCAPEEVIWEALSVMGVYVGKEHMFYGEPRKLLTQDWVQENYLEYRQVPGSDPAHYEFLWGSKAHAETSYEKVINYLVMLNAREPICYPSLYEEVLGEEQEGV
inactive: [1] 0.03 | [2] -0.02 | [3] 0.021 | [4] -0.006 | [5] 0.074 | [6] -0.034 | [7] 0.065 | [8] -0.024 | [9] -0.008 | [10] -0.048

LTV1 (UniProt Q96GA3)
inactive: [1] 0.137 | [2] -0.039 | [3] -0.047 | [4] 0.137 | [5] 0.025 | [6] 0.009 | [7] -0.112 | [8] -0.09 | [9] 0.064 | [10] 0.042

JAK3 (UniProt P52333)
inactive: [1] -0.013 | [2] -0.056 | [3] -0.01 | [4] 0.082 | [5] -0.028 | [6] -0.02 | [7] -0.019 | [8] 0.044 | [9] 0.052 | [10] -0.061

LEMD3 (UniProt Q9Y2U8)
Sequence of UniProt Q9Y2U8 (Q9Y2U8 whole entry, looked up): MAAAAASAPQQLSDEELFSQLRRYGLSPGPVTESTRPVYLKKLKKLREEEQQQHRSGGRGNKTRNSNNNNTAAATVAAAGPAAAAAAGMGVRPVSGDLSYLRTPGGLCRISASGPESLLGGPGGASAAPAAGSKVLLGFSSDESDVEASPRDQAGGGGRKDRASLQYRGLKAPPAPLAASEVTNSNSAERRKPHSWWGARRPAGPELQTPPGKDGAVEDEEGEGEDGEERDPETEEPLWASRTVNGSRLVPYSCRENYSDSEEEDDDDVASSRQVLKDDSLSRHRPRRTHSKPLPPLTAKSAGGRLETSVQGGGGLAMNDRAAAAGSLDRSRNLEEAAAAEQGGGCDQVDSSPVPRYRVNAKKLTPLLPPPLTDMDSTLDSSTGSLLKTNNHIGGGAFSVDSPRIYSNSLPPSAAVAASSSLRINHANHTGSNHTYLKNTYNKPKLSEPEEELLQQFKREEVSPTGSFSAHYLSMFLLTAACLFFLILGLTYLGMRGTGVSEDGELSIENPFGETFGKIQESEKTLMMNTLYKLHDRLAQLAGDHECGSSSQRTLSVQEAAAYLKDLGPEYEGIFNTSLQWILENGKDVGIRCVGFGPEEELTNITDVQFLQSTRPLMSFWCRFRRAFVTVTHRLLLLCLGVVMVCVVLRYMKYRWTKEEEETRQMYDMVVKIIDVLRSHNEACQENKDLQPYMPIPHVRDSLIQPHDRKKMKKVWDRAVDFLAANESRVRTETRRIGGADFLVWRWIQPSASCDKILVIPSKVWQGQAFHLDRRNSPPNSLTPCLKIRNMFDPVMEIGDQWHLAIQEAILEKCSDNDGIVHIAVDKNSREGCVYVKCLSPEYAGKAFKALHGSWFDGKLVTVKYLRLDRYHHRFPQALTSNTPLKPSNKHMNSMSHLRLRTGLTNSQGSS
inactive: [1] -0.171 | [2] -0.114 | [3] -0.127 | [4] -0.026 | [5] -0.106 | [6] 0.037 | [7] 0.163 | [8] 0.049 | [9] -0.008 | [10] 0.001

MAST4 (UniProt O15021)
inactive: [1] -0.029 | [2] 0.034 | [3] -0.073 | [5] -0.112 | [6] -0.004 | [7] 0.131 | [8] 0.09 | [9] -0.087 | [10] -0.003
active: [4] -0.757

MAPKAPK3 (UniProt Q16644)
Sequence of UniProt Q16644 (Q16644 whole entry, looked up): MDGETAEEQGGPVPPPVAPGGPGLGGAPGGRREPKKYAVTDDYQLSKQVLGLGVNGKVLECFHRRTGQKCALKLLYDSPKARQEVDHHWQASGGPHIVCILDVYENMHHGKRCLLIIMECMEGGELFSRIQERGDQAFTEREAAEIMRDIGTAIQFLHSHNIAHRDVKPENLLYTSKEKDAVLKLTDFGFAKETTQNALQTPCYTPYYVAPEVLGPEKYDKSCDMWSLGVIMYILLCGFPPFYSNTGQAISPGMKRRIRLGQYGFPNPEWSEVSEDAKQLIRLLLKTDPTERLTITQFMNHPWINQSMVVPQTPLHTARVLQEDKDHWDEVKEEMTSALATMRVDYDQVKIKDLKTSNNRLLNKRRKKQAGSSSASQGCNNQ
inactive: [1] 0.258 | [2] 0 | [3] 0.281 | [4] -0.03 | [5] 0.002 | [6] -0.032 | [7] -0.005 | [8] 0 | [9] -0.048 | [10] -0.04

LRBA (UniProt P50851)
inactive: [1] -0.047 | [2] 0.053 | [3] -0.067 | [4] -0.022 | [5] -0.061 | [6] 0.014 | [7] 0.047 | [8] 0.002 | [9] -0.06 | [10] 0.024

KPNA1 (UniProt P52294)
inactive: [1] 0 | [2] -0.02 | [3] -0.103 | [4] -0.074 | [5] 0.003 | [6] 0.047 | [7] -0.089 | [8] -0.008 | [9] -0.088 | [10] -0.06

MAP4 (UniProt E7EVA0)
inactive: [1] 0.311 | [2] -0.028 | [3] -0.014 | [4] 0.015 | [5] 0.168 | [6] -0.018 | [7] -0.166 | [8] -0.036 | [9] 0.019 | [10] 0.055

MDN1 (UniProt Q9NU22)
inactive: [1] -0.094 | [2] 0 | [3] -0.15 | [4] -0.195 | [5] -0.245 | [6] -0.089 | [7] 0.02 | [8] 0.011 | [9] -0.052 | [10] -0.089

MED25 isoform 3 (UniProt Q71SY5)
Sequence of UniProt Q71SY5 (Q71SY5 whole entry, looked up): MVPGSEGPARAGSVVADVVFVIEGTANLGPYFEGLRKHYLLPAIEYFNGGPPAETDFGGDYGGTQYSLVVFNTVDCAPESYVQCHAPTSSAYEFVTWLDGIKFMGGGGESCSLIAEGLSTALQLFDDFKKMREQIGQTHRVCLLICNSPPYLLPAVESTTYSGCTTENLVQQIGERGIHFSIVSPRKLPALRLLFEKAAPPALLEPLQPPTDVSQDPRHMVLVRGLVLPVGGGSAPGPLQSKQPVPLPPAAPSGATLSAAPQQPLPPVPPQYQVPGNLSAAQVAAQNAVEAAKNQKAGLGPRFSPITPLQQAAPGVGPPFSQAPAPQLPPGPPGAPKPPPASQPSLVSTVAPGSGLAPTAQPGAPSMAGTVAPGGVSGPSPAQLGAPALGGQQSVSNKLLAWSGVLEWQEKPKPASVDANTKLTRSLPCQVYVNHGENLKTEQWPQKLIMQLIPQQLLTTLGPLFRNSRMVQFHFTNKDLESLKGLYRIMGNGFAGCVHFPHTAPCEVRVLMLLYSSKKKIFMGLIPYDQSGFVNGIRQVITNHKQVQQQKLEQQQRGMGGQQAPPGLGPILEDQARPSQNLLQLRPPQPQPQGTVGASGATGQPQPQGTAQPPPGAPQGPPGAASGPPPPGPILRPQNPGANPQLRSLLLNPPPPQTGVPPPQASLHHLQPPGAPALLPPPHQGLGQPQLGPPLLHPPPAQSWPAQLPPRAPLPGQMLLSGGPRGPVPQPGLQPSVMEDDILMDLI
inactive: [1] 0.09 | [2] 0.217 | [3] -0.013 | [4] 0.003 | [5] -0.049 | [6] -0.09 | [7] -0.071 | [8] 0.076 | [9] 0.054 | [10] -0.308

LSR (UniProt Q86X29)
active: [4] -0.254
inactive: [1] 0.068 | [2] -0.057 | [3] 0.024 | [5] 0.003 | [6] 0.009 | [7] 0.072 | [8] 0.018 | [9] 0.011 | [10] 0.01

IMMT isoform 2 (UniProt Q16891)
inactive: [1] -0.081 | [2] 0.11 | [3] -0.007 | [4] -0.002 | [5] 0.144 | [6] -0.022 | [7] -0.037 | [8] 0.037 | [9] 0.065 | [10] 0.066

KIF13A (UniProt Q9H1H9)
inactive: [1] -0.033 | [2] -0.095 | [3] 0.012 | [4] -0.01 | [5] -0.044 | [6] 0.008 | [7] 0.029 | [8] -0.032 | [9] -0.014 | [10] 0.024

MED1 (UniProt Q15648)
inactive: [1] 0.016 | [2] -0.018 | [3] 0.057 | [4] 0 | [5] 0.037 | [7] -0.064 | [8] -0.089 | [9] 0.069 | [10] 0.004
active: [6] -0.217

IGFBP2 (UniProt P18065)
Sequence of UniProt P18065 (P18065 whole entry, looked up): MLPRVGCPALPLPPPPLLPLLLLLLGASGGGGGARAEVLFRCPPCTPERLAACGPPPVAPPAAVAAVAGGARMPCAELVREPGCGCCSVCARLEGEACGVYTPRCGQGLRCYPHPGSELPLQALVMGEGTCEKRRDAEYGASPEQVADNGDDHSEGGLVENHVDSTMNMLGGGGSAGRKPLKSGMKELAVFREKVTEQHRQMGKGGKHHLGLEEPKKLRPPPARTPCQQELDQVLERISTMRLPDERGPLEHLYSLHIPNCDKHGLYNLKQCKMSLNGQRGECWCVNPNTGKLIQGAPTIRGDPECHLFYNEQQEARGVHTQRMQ
inactive: [1] -0.512 | [2] 0.026 | [3] -0.034 | [4] 0.142 | [5] -0.1 | [6] 0.17 | [7] 0.17 | [8] -0.095 | [9] -0.1 | [10] -0.135

MIEF1 (UniProt L0R8F8)
inactive: [1] -0.077 | [2] -0.001 | [3] -0.1 | [4] 0.067 | [5] 0.001 | [6] -0.093 | [7] 0.022 | [8] -0.053 | [9] -0.03 | [10] -0.039

ILF3 isoform 7 (UniProt Q12906)
inactive: [1] 0.082 | [2] -0.028 | [3] -0.02 | [4] 0.244 | [5] 0.155 | [6] 0.297 | [7] -0.179 | [8] -0.089 | [9] 0.057 | [10] -0.031

METTL18 (UniProt O95568)
inactive: [1] -0.091 | [2] -0.049 | [3] -0.092 | [4] 0.028 | [5] 0.054 | [6] -0.023 | [7] -0.022 | [8] -0.087 | [9] 0.019 | [10] 0.036

LTO1 (UniProt Q8WV07)
inactive: [1] -0.013 | [2] -0.004 | [3] -0.036 | [4] -0.072 | [5] 0 | [6] 0.039 | [7] -0.025 | [8] -0.02 | [9] -0.063 | [10] 0.038

KCT2 (UniProt Q8NC54)
inactive: [1] -0.114 | [2] 0.045 | [3] -0.01 | [4] -0.023 | [5] 0.045 | [6] 0.021 | [7] 0.01 | [8] 0.073 | [9] 0.125 | [10] 0.052

KLHDC4 (UniProt Q8TBB5)
Sequence of UniProt Q8TBB5 (Q8TBB5 whole entry, looked up): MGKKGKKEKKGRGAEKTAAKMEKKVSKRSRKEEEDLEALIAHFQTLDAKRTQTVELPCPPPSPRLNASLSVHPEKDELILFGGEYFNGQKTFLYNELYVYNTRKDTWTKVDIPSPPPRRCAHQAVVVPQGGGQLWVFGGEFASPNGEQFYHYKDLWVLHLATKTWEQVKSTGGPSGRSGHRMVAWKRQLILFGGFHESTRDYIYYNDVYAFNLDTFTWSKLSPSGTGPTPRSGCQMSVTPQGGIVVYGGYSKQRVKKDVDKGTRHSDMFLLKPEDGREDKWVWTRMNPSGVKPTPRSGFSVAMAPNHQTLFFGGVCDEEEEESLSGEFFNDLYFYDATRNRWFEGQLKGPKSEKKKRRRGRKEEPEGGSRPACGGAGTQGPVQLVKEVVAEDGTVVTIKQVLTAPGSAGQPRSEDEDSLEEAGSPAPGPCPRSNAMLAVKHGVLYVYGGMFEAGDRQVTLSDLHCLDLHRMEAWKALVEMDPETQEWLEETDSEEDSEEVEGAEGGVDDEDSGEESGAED
inactive: [1] 0.012 | [2] -0.018 | [3] 0 | [4] -0.067 | [5] 0.107 | [6] 0.156 | [7] -0.175 | [8] -0.23 | [9] 0.106 | [10] -0.333

MICOS13 (UniProt Q5XKP0)
inactive: [1] -0.114 | [2] 0.014 | [3] -0.054 | [4] 0.025 | [5] -0.085 | [6] 0.001 | [7] 0.046 | [8] 0.056 | [9] -0.111 | [10] 0.117

KDM1A isoform 2 (UniProt O60341)
inactive: [1] 0.007 | [2] 0.014 | [3] -0.078 | [4] -0.059 | [5] -0.07 | [6] -0.001 | [7] -0.002 | [8] -0.011 | [9] -0.108 | [10] 0.095

MCCC2 (UniProt Q9HCC0)
inactive: [1] -0.047 | [2] -0.062 | [3] 0.035 | [4] -0.012 | [5] 0.058 | [6] -0.047 | [7] 0.04 | [8] 0.028 | [9] -0.005 | [10] -0.015

LARP7 isoform 3 (UniProt Q4G0J3)
Sequence of UniProt Q4G0J3 (Q4G0J3 whole entry, looked up): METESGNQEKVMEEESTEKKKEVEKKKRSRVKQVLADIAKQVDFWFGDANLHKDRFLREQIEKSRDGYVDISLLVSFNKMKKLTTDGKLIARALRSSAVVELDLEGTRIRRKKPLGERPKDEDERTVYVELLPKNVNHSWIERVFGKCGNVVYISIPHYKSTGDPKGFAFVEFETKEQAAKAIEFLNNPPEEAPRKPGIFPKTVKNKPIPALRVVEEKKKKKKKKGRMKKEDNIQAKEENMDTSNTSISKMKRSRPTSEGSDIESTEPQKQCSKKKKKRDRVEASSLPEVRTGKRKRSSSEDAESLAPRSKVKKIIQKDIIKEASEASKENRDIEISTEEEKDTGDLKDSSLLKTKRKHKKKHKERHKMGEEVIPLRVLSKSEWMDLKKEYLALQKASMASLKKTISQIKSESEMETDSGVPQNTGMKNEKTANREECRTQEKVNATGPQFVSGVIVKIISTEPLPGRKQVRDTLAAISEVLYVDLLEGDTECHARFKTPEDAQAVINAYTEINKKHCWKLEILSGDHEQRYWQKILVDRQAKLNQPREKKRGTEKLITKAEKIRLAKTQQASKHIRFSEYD
inactive: [1] -0.045 | [2] 0.041 | [3] 0.01 | [5] -0.063 | [6] -0.249 | [7] 0.021 | [8] 0.029 | [9] 0.021 | [10] -0.05
active: [4] -0.298

LARP4B (UniProt Q92615)
Sequence of UniProt Q92615 (Q92615 whole entry, looked up): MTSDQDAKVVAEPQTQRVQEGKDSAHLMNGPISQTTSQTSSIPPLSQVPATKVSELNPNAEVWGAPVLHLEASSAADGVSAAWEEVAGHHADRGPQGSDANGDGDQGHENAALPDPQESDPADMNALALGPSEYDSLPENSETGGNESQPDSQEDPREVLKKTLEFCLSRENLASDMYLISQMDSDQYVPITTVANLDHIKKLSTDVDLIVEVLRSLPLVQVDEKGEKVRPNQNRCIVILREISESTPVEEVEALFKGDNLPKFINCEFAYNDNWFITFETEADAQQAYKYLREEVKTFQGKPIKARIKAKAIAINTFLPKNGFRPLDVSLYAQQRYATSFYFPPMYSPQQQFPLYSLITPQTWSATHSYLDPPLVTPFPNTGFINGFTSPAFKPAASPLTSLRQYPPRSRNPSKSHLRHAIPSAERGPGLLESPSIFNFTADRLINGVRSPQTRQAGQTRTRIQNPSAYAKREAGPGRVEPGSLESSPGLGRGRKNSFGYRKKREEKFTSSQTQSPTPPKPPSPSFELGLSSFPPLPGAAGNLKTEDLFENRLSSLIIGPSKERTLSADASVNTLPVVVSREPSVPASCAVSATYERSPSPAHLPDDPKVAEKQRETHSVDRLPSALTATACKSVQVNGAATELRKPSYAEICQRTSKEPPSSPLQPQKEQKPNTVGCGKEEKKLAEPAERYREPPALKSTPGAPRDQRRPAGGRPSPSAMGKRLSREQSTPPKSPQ
inactive: [1] 0.022 | [2] -0.025 | [3] -0.055 | [4] -0.192 | [5] -0.072 | [6] -0.092 | [7] -0.052 | [8] -0.031 | [9] -0.008 | [10] -0.038

LPIN3 isoform 2 (UniProt Q9BQK8)
inactive: [1] 0.006 | [2] 0.024 | [3] -0.005 | [4] -0.051 | [5] -0.128 | [6] 0.038 | [7] 0.06 | [8] 0.002 | [9] 0.008 | [10] 0.089

LEMD2 (UniProt Q8NC56)
Sequence of UniProt Q8NC56 (Q8NC56 whole entry, looked up): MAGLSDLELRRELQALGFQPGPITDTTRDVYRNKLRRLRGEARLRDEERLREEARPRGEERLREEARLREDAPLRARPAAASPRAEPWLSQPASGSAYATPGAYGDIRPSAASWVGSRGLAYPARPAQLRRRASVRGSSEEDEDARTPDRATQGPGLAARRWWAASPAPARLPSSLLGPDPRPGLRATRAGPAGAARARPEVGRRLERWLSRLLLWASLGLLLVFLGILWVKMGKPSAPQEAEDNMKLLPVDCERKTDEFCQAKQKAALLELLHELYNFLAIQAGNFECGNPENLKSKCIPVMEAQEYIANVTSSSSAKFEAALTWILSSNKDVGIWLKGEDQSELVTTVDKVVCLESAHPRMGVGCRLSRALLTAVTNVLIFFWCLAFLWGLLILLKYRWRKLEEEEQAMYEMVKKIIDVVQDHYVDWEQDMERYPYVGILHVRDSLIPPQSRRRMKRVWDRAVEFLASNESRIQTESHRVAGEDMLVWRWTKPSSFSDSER
inactive: [1] -0.036 | [2] -0.008 | [3] -0.035 | [4] -0.123 | [5] -0.079 | [6] 0.011 | [7] 0.089 | [8] 0.008 | [9] -0.045 | [10] -0.021
